Where two headings read alike, the source gives them in different places.
How the values were obtained:
[1] = system: DAPK1; details: concentration: 1 μM, replicates: in singlicate; n = 1
[2] = system: DAPK2; details: concentration: 1 μM, replicates: in singlicate; n = 1
[3] = system: DAPK3; details: concentration: 1 μM, replicates: in singlicate; n = 1
[4] = system: T1, DCAMKL1; details: concentration: 1 μM, replicates: in singlicate; n = 1
T1 construct: gene DCLK1

[5] = system: T2, DCAMKL2; details: concentration: 1 μM, replicates: in singlicate; n = 1
T2 construct: gene DCLK2

[6] = system: T3, DCAMKL3; details: concentration: 1 μM, replicates: in singlicate; n = 1
T3 construct: gene DCLK3

[7] = system: DDR1; details: concentration: 1 μM, replicates: in singlicate; n = 1
[8] = system: DDR2; details: concentration: 1 μM, replicates: in singlicate; n = 1
[9] = system: T4, DLK; details: concentration: 1 μM, replicates: in singlicate; n = 1
T4 construct: gene MAP3K12

[10] = system: T5, DMPK2; details: concentration: 1 μM, replicates: in singlicate; n = 1
T5 construct: gene CDC42BPG

[11] = system: DMPK; details: concentration: 1 μM, replicates: in singlicate; n = 1
[12] = system: T6, DRAK1; details: concentration: 1 μM, replicates: in singlicate; n = 1
T6 construct: gene STK17A

[13] = system: T7, DRAK2; details: n = 1
T7 construct: gene STK17B

[14] = system: DYRK1A; details: concentration: 1 μM, replicates: in singlicate; n = 1
[15] = system: DYRK1B; details: concentration: 1 μM, replicates: in singlicate; n = 1
[16] = system: DYRK2; details: concentration: 1 μM, replicates: in singlicate; n = 1
[17] = system: EGFR; details: concentration: 1 μM, replicates: in singlicate; n = 1
[18] = system: EIF2AK1; details: concentration: 1 μM, replicates: in singlicate; n = 1
[19] = system: EPHA1; details: concentration: 1 μM, replicates: in singlicate; n = 1
[20] = system: EPHA2; details: concentration: 1 μM, replicates: in singlicate; n = 1
[21] = concentration: 1 μM, replicates: in singlicate
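Note: KINOMEscan kinase panel screen.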

## N#Cc1ccc(-c2cc(-c3c[nH]nc3-c3ccccn3)ccn2)cc1 [GW693028]
[1]
  %Inh: 0%
[2]
  %Inh: 0%
[3]
  %Inh: 16%
[4]
  %Inh: 8%
[5]
  %Inh: 17%
[6]
  %Inh: 0%
[7]
  %Inh: 0%
[8]
  %Inh: 1%
[9]
  %Inh: 40%
[10]
  %Inh: 0%
[11]
  %Inh: 0%
[12]
  %Inh: 0%
[13]; [21]
  %Inh: 0%
[14]
  %Inh: 17%
[15]
  %Inh: 0%
[16]
  %Inh: 0%
[17]
  %Inh: 0%
[18]
  %Inh: 6%
[19]
  %Inh: 17%
[20]
  %Inh: 2%

## Cc1cn2c(=O)cc(N3CCOCC3)nc2n1Cc1cccc(Cl)c1Cl [GSK2334006]
[1]
  %Inh: 13%
[2]
  %Inh: 19%
[3]
  %Inh: 22%
[4]
  %Inh: 0%
[5]
  %Inh: 0%
[6]
  %Inh: 0%
[7]
  %Inh: 30%
[8]
  %Inh: 14%
[9]
  %Inh: 21%
[10]
  %Inh: 15%
[11]
  %Inh: 12%
[12]
  %Inh: 0%
[13]; [21]
  %Inh: 12%
[14]
  %Inh: 20%
[15]
  %Inh: 36%
[16]
  %Inh: 0%
[17]
  %Inh: 45%
[18]
  %Inh: 2%
[19]
  %Inh: 51%
[20]
  %Inh: 21%

## Cc1cccc(-c2nc(Nc3ccc4ncsc4c3)c3ccccc3n2)n1 [GW867588]
[1]
  %Inh: 0%
[2]
  %Inh: 0%
[3]
  %Inh: 23%
[4]
  %Inh: 0%
[5]
  %Inh: 7%
[6]
  %Inh: 0%
[7]
  %Inh: 0%
[8]
  %Inh: 35%
[9]
  %Inh: 0%
[10]
  %Inh: 9%
[11]
  %Inh: 0%
[12]
  %Inh: 0%
[13]; [21]
  %Inh: 0%
[14]
  %Inh: 3%
[15]
  %Inh: 0%
[16]
  %Inh: 33%
[17]
  %Inh: 2%
[18]
  %Inh: 0%
[19]
  %Inh: 0%
[20]
  %Inh: 0%

## c1ccc(-c2n[nH]cc2-c2ccnc3ccccc23)nc1 [GW271431]
[1]
  %Inh: 0%
[2]
  %Inh: 0%
[3]
  %Inh: 26%
[4]
  %Inh: 12%
[5]
  %Inh: 11%
[6]
  %Inh: 0%
[7]
  %Inh: 8%
[8]
  %Inh: 0%
[9]
  %Inh: 3%
[10]
  %Inh: 18%
[11]
  %Inh: 2%
[12]
  %Inh: 19%
[13]; [21]
  %Inh: 18%
[14]
  %Inh: 17%
[15]
  %Inh: 20%
[16]
  %Inh: 0%
[17]
  %Inh: 35%
[18]
  %Inh: 14%
[19]
  %Inh: 16%
[20]
  %Inh: 4%

## COc1ccc(Nc2nccc(N3CCC(NC(=O)Nc4cc(C)ccc4C)C3)n2)cc1 (stereo not drawn) [GSK1379741]
[1]
  %Inh: 0%
[2]
  %Inh: 0%
[3]
  %Inh: 10%
[4]
  %Inh: 0%
[5]
  %Inh: 0%
[6]
  %Inh: 4%
[7]
  %Inh: 23%
[8]
  %Inh: 0%
[9]
  %Inh: 0%
[10]
  %Inh: 0%
[11]
  %Inh: 0%
[12]
  %Inh: 0%
[13]; [21]
  %Inh: 0%
[14]
  %Inh: 14%
[15]
  %Inh: 0%
[16]
  %Inh: 12%
[17]
  %Inh: 33%
[18]
  %Inh: 0%
[19]
  %Inh: 30%
[20]
  %Inh: 0%

## Fc1ccc(-c2ncn(CCCN3CCOCC3)c2-c2cccnc2)cc1 [SB-211743]
[1]
  %Inh: 9%
[2]
  %Inh: 0%
[3]
  %Inh: 28%
[4]
  %Inh: 19%
[5]
  %Inh: 6%
[6]
  %Inh: 3%
[7]
  %Inh: 0%
[8]
  %Inh: 24%
[9]
  %Inh: 0%
[10]
  %Inh: 0%
[11]
  %Inh: 24%
[12]
  %Inh: 0%
[13]; [21]
  %Inh: 0%
[14]
  %Inh: 3%
[15]
  %Inh: 0%
[16]
  %Inh: 24%
[17]
  %Inh: 0%
[18]
  %Inh: 0%
[19]
  %Inh: 0%
[20]
  %Inh: 0%

## O=C(NOCC1CC1)c1ccc(F)c(F)c1Nc1ccc(I)cc1Cl
[1]
  %Inh: 1%
[2]
  %Inh: 0%
[3]
  %Inh: 0%
[4]
  %Inh: 0%
[5]
  %Inh: 0%
[6]
  %Inh: 0%
[7]
  %Inh: 0%
[8]
  %Inh: 0%
[9]
  %Inh: 1%
[10]
  %Inh: 0%
[11]
  %Inh: 0%
[12]
  %Inh: 0%
[13]; [21]
  %Inh: 21%
[14]
  %Inh: 0%
[15]
  %Inh: 0%
[16]
  %Inh: 0%
[17]
  %Inh: 0%
[18]
  %Inh: 0%
[19]
  %Inh: 3%
[20]
  %Inh: 0%

## CNc1ncnc2[nH]ncc12 [SKF-18355]
[1]
  %Inh: 7%
[2]
  %Inh: 0%
[3]
  %Inh: 0%
[4]
  %Inh: 33%
[5]
  %Inh: 15%
[6]
  %Inh: 0%
[7]
  %Inh: 0%
[8]
  %Inh: 64%
[9]
  %Inh: 11%
[10]
  %Inh: 0%
[11]
  %Inh: 0%
[12]
  %Inh: 10%
[13]; [21]
  %Inh: 0%
[14]
  %Inh: 0%
[15]
  %Inh: 0%
[16]
  %Inh: 37%
[17]
  %Inh: 0%
[18]
  %Inh: 0%
[19]
  %Inh: 0%
[20]
  %Inh: 0%

## CN(C(=O)c1ccc(-c2cc(-c3c[nH]nc3-c3ccccn3)ccn2)cc1)C1CCOCC1 [GW810083]
[1]
  %Inh: 11%
[2]
  %Inh: 2%
[3]
  %Inh: 0%
[4]
  %Inh: 0%
[5]
  %Inh: 0%
[6]
  %Inh: 19%
[7]
  %Inh: 0%
[8]
  %Inh: 36%
[9]
  %Inh: 14%
[10]
  %Inh: 0%
[11]
  %Inh: 0%
[12]
  %Inh: 1%
[13]; [21]
  %Inh: 2%
[14]
  %Inh: 0%
[15]
  %Inh: 9%
[16]
  %Inh: 9%
[17]
  %Inh: 0%
[18]
  %Inh: 0%
[19]
  %Inh: 0%
[20]
  %Inh: 0%

## CSc1ccc(-c2cc3ncnc(SCC(=O)O)c3s2)cc1
[1]
  %Inh: 12%
[2]
  %Inh: 0%
[3]
  %Inh: 0%
[4]
  %Inh: 0%
[5]
  %Inh: 15%
[6]
  %Inh: 8%
[7]
  %Inh: 0%
[8]
  %Inh: 8%
[9]
  %Inh: 44%
[10]
  %Inh: 0%
[11]
  %Inh: 0%
[12]
  %Inh: 37%
[13]; 1 µM
  %Inh: 97.7%
[14]
  %Inh: 0%
[15]
  %Inh: 0%
[16]
  %Inh: 0%
[17]
  %Inh: 27%
[18]
  %Inh: 12%
[19]
  %Inh: 11%
[20]
  %Inh: 0%

## CC(C)Oc1ccc2c(-c3ccnc(Nc4ccc(N5CCN(C)CC5)cc4)n3)cnn2n1 [GW696155]
[1]
  %Inh: 97.9%
[2]
  %Inh: 90.3%
[3]
  %Inh: 99.6%
[4]
  %Inh: 93.5%
[5]
  %Inh: 91%
[6]
  %Inh: 99.2%
[7]
  %Inh: 45%
[8]
  %Inh: 74%
[9]
  %Inh: 89%
[10]
  %Inh: 13%
[11]
  %Inh: 74%
[12]
  %Inh: 99.5%
[13]; [21]
  %Inh: 94.5%
[14]
  %Inh: 61%
[15]
  %Inh: 61%
[16]
  %Inh: 91.6%
[17]
  %Inh: 50%
[18]
  %Inh: 0%
[19]
  %Inh: 48%
[20]
  %Inh: 0%

## N#Cc1c(N2CCOCC2)sc(-c2ccn[nH]2)c1-c1ccc(Cl)cc1
[1]
  %Inh: 3%
[2]
  %Inh: 0%
[3]
  %Inh: 0%
[4]
  %Inh: 7%
[5]
  %Inh: 11%
[6]
  %Inh: 0%
[7]
  %Inh: 15%
[8]
  %Inh: 6%
[9]
  %Inh: 19%
[10]
  %Inh: 2%
[11]
  %Inh: 4%
[12]
  %Inh: 0%
[13]; [21]
  %Inh: 0%
[14]
  %Inh: 0%
[15]
  %Inh: 47%
[16]
  %Inh: 0%
[17]
  %Inh: 0%
[18]
  %Inh: 0%
[19]
  %Inh: 1%
[20]
  %Inh: 0%
